Source: PubChem BioAssay AID1159580 (chemical genetic matrix, 2015)
Among all 5,500 compounds or so, about 2,000 (36%) were called active. About 18% were inconclusive and are not listed. Cut-off read from the data, not from the text of the source: active = normalized growth mostly below about 0.91 (no sharp cut-off); inconclusive = no clear call, values can overlap the other calls; inactive = mostly above about 0.92. This is one part of the list.

Assay: chemical genetic growth profiling, strain panel (AID 1159580);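 note: tested at 20 µM; growth read once vehicle control cultures reached saturation at 30 °C; 1 = growth at the plate median or of vehicle wells; lower values mean less growth of the strain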
Conditions: S. cerevisiae deletion strains, growth OD

Measured: normalized growth

Cc1ccc(-c2nn[nH]n2)cc1Cl
inactive: locus YAL013W, strain DEP1, hits give low values 0.965 | locus YBR229C, strain ROT2, hits give low values 0.963 | locus YDL101C, strain DUN1, hits give low values 0.985 | locus YDL134C, strain PPH21, hits give low values 0.997 | locus YDR150W, strain NUM1, hits give low values 0.935 | locus YEL061C, strain CIN8, hits give low values 0.983 | locus YGR078C, strain PAC10, hits give low values 0.967 | locus YGR229C, strain SMI1, hits give low values 0.984 | locus YHR030C, strain SLT2, hits give low values 1 | locus YHR087W, strain rtc3, hits give low values 0.975 | locus YJR043C, strain POL32, hits give low values 0.932 | locus YJR075W, strain HOC1, hits give low values 0.966 | locus YLR039C, strain RIC1, hits give low values 1 | locus YLR058C, strain SHM2 (second series), hits give low values 0.962 | locus YLR085C, strain ARP6, hits give low values 1 | locus YLR262C, strain YPT6, hits give low values 1 | locus YML094W, strain GIM5, hits give low values 1 | locus YMR219W, strain ESC1, hits give low values 0.97 | locus YMR263W, strain SAP30, hits give low values 0.933 | locus YNL153C, strain GIM3, hits give low values 0.969 | locus YNL298W, strain CLA4 (second series), hits give low values 1.02 | locus YNL322C, strain KRE1, hits give low values 0.947 | locus YNR030W, strain Alg12, hits give low values 1 | locus YOL006C, strain TOP1, hits give low values 1.07 | locus YPL055C, strain LGE1, hits give low values 0.944 | locus YPL241C, strain CIN2, hits give low values 1.12 | locus YPR135W, strain CTF4, hits give low values 1.03
